Structures are written as SMILES. Where a name gives a salt, the structure may show the parent alone.

Results on 33 molecules are retold here after the supplement of paper PMC10127200.

The assay has as its system HEPG2. The experiment in a line: Euclidean distance of Cell Painting phenotypic profile (signed KS, 77 features) to DMSO centroid (dimensionless distance); 5 or 10 uM (library dependent); higher = stronger phenotypic change vs DMSO (phenoactivity). The following applies: 48 h. The essentials: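 Stained cells were imaged confocally at 20X with 9 fields per well, after 48 h of exposure to library compounds at 10 or 5 uM (set by library; 0.1% DMSO final). The cells were five cancer lines and a healthy fibroblast line. From the images, Harmony extracted 77 features, each expressed as a signed Kolmogorov-Smirnov statistic relative to same-plate vehicle wells. Phenoactivity is measured as Euclidean distance to the median vehicle profile, using plate-position-corrected, correlation-weighted profiles averaged across replicates at the top dose.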
`C#C[C@]1(O)CC[C@H]2[C@@H]3CCc4cc(OC)ccc4[C@H]3CC[C@@]21C` [Mestranol] had an Euclidean distance of 0.905.

`CCCC1CC(C(=O)NC(C(C)Cl)C2OC(SC)C(O)C(O)C2O)N(C)C1` (stereo not drawn) [Clindamycin alcoholate] returned an Euclidean distance of 1.01.

Turning to `Nc1nc(=O)c2nc(CNc3ccc(C(=O)N[C@@H](CCC(=O)O)C(=O)O)cc3)cnc2[nH]1` [Folic acid], the Euclidean distance is 0.743.

The molecule `Cc1ccc(NCCCc2ccccc2)c(N)c1` came in with an Euclidean distance of 0.57.

As for `COC(=O)N[C@H](C(=O)N1CCC[C@H]1c1nc(-c2ccc3c(c2)O[C@@H](c2ccccc2)n2c-3cc3cc(-c4c[nH]c([C@@H]5CCCN5C(=O)[C@@H](NC(=O)OC)C(C)C)n4)ccc32)c[nH]1)C(C)C` [Elbasvir], the Euclidean distance came out at 1.04.

As for `O=c1ccn([C@@H]2O[C@H](COP(=O)(O)OP(=O)(O)OP(=O)(O)OP(=O)(O)OC[C@H]3O[C@@H](n4ccc(=O)[nH]c4=O)[C@H](O)[C@@H]3O)[C@@H](O)[C@H]2O)c(=O)[nH]1` [Diquafosol Tetrasodium], the Euclidean distance was found to be 0.787.

In turn, `O=C1Nc2ccccc2C1=O` [Isatin] registered an Euclidean distance of 1.03.

In turn, `CC1(C)NC(=O)N(c2ccc([N+](=O)[O-])c(C(F)(F)F)c2)C1=O` [Nilutamide] displayed an Euclidean distance of 0.474.

The molecule `CC12CCC(CC1=O)C2(C)C` (stereo not drawn) [Camphor] yielded an Euclidean distance of 0.352.

Molecule `CCCCc1nc(Cl)c(CO)n1Cc1ccc(-c2ccccc2-c2nnn[nH]2)cc1` [Losartan Potassium (DuP 753)] returned an Euclidean distance of 0.759.

The molecule `C[C@@H]1C[C@H]2[C@@H]3CCC4=CC(=O)C=C[C@]4(C)[C@@]3(F)[C@@H](O)C[C@]2(C)[C@@]1(O)C(=O)CO` [Dexamethasone (DHAP)] registered an Euclidean distance of 0.718.

In turn, `O=C(NC1CCOCC1)c1ccc(-c2cc(-c3c[nH]nc3-c3ccccn3)ccn2)cc1` gave an Euclidean distance of 1.01.

Molecule `COC(=O)Nc1nc2cc(Sc3ccccc3)ccc2[nH]1` [Fenbendazole] came in with an Euclidean distance of 2.12.

`CS(=O)(=O)c1ccc(-c2cnc(N)c(C(=O)Nc3ccccc3)n2)cc1`: the Euclidean distance came out at 1.07.

Turning to `CC(C)(Oc1ccc(C(=O)c2ccc(Cl)cc2)cc1)C(=O)O` [Fenofibric acid], the Euclidean distance was determined as 0.698.

`Cc1[nH]c(/C=C2\C(=O)Nc3ccccc32)c(C)c1CCC(=O)O` [TSU-68 (SU6668. Orantinib)] had an Euclidean distance of 0.787.

Molecule `CNC[C@H](O)c1cccc(O)c1` [Phenylephrine HCl] had an Euclidean distance of 0.549.

`CCCCCOc1ccccc1/C(=C\SC)n1ccnc1` [Neticonazole Hydrochloride] yielded an Euclidean distance of 1.31.

Molecule `NC[C@H](O)c1ccc(O)c(O)c1` [Noradrenaline bitartrate monohydrate] gave an Euclidean distance of 0.697.

The molecule `CC(C)(O)c1ccccc1CC[C@@H](SCC1(CC(=O)O)CC1)c1cccc(/C=C/c2ccc3ccc(Cl)cc3n2)c1` [Montelukast Sodium] had an Euclidean distance of 0.526.

`CN1CCN(CCOc2cc(OC3CCOCC3)c3c(Nc4c(Cl)ccc5c4OCO5)ncnc3c2)CC1` [Saracatinib (AZD0530)]: the Euclidean distance is 1.98.

Regarding `O=C(Nc1cccnc1)N1CCC(Cc2cccc(Oc3ccc(C(F)(F)F)cn3)c2)CC1`, the Euclidean distance amounted to 1.94.

The molecule `Nc1nc(NC2CC2)c2ncn([C@H]3C=C[C@@H](CO)C3)c2n1` [Abacavir] displayed an Euclidean distance of 0.494.

In the case of `C=C1/C(=C\C=C2/CCC[C@]3(C)[C@@H]([C@H](C)/C=C/[C@H](C)C(C)C)CC[C@@H]23)C[C@@H](O)C[C@@H]1O` [Doxercalciferol], the Euclidean distance is 2.03.

Molecule `C=C1CC/C=C(/C)CC[C@@H]2[C@@H]1CC2(C)C` [Œ≤-Caryophyllene] yielded an Euclidean distance of 0.457.

Molecule `NCc1ccc(S(N)(=O)=O)cc1` [Mafenide Acetate] had an Euclidean distance of 0.456.

With `Nc1nc(F)nc2c1ncn2[C@@H]1O[C@H](COP(=O)(O)O)[C@@H](O)[C@@H]1O` [Fludarabine Phosphate], the Euclidean distance was 1.57.

The molecule `CCOC(=O)N1CCC(=C2c3ccc(Cl)cc3CCc3cccnc32)CC1` [Loratadine] returned an Euclidean distance of 1.48.

`COc1ccc2c(c1)c(CC(=O)O)c(C)n2C(=O)c1ccc(Cl)cc1` [Indomethacin]: the Euclidean distance was determined as 1.8.

The molecule `NC(=O)N1c2ccccc2CC(=O)c2ccccc21` [Oxcarbazepine] had an Euclidean distance of 1.13.

`CC(C)CCCC(C)N` (stereo not drawn) [Octodrine (2-Amino-6-methylheptan)] gave an Euclidean distance of 1.34.

Consider `CN(C)C(=O)COC(=O)Cc1ccc(OC(=O)c2ccc(NC(=N)N)cc2)cc1` [Camostat Mesilate], for which the Euclidean distance was determined as 0.823.

`C[C@]12CC[C@@H]3c4ccc(O)cc4CC[C@H]3[C@@H]1CCC2=O` [Estrone] yielded an Euclidean distance of 0.472.
